Bioassay records as filed in PubChem.
Only some compounds are listed: those with a hit (about 21% of all), similar ones and a draw of the others.
Shiga toxin inh: inhibitors of Shiga toxin in Vero cells. Vero cells, Shiga toxin protein synthesis inhibition reporter. inhibition, % at 38.7 µM. hit rate 9.2% among 290,000; in the data active = inhibition mostly above about 28%, no sharp cut-off; inactive = mostly below about 43%; note: 0% is about no effect
Pf growth 96h: P. falciparum growth inhibition at 96 hours; P. falciparum luciferase reporter growth, 96 h; Potency, µM (series often up to 28.7 µM), for inactives: at the top dose activity change, negative = inhibition, actives largely listed as inhibitors; hit rate 6.9% among 320,000; AID 504834; note: potency is the fitted concentration of half-maximal effect; % is set by controls: 0 for no effect and ±100 for the full control effect
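Compounds incubated with erythrocytes infected by luciferase-expressing P. falciparum (2% hematocrit, 0.05% parasitemia final) for 96 hours, 37 C in 5% CO2. Growth inhibition scored as decreased luciferase luminescence.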
HCV inhibitor: blocks hepatitis C virus; Huh7.5.1 HCVcc-Cre infection, luciferase reporter, 44 h; Potency, µM (top dose mostly 41.8 µM), for the others: top-dose activity change, negative = inhibition, usual class: inhibitors; AID 651820; hit rate 3.4% among 340,000; note: potency is the fitted concentration of half-maximal effect; % is set by controls: 0 for no effect and ±100 for the full control effect
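Cells seeded at 1,000/well and cultured 4 h, then compounds added followed by HCVcc-Cre virus (~0.5 moi). After 44 h further culture, luciferase substrate was added, plates held 15 min at room temperature, and luminescence read for 15 sec.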
HCMV inh: inhibitors of human cytomegalovirus | HFF cells, HCMV-luciferase reporter, 72 h; active compounds read low | activity change, negative = inhibition, % at 57.5 µM | hit rate 4.5% among 410,000 | AID 1259415; in the data active = activity change below about -60%; inconclusive = no clear call, values can overlap the other calls; inactive = above about -39%; note: % is set by controls: 0 for no effect and ±100 for the full control effect
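Human foreskin fibroblasts infected with luciferase-reporter HCMV at MOI 1 PFU/cell, compounds at two doses. Luciferase measured 72 h post infection; normalized to buffer-only basal and Salinomycin (10uM) controls.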
CHX counter: affects cycloheximide protein synthesis inhibition readout, counter-screen | cell reporter, cycloheximide protein synthesis inhibition counterscreen | hit rate 12% among 300,000 | max response, %; in the data active = max response mostly above about 13%, no sharp cut-off; inactive = mostly below about 14%; note: read at 38.3 µM for the half of the compounds with a filed dose; 0% is about no effect
Pf growth 48h: inhibits P. falciparum growth in the first generation, 48 h; hit rate 5.9% among 310,000; P. falciparum luciferase growth in erythrocytes, 48 h; Potency, µM (highest dose often 28.7 µM), inactives show top-dose activity change, negative = inhibition, usual class: inhibitors; AID 504832; note: potency is the fitted concentration of half-maximal effect; % is set by controls: 0 for no effect and ±100 for the full control effect
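First compound was added to culture medium, then infected red cells at 0.1% parasitemia and 2% hematocrit (final). After incubation at 37 C under 5% CO2, luciferase detection reagent was dispensed and light output recorded.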
Numbers without * were called inactive. Unless noted, calls come from the whole dose curve; as a rule, active = well fitted inhibition curve with a large enough effect; inconclusive = small, poorly fitted or top-dose-only effect, or another doubt; inactive = no such curve, though single readings can be large or run the other way.

CCOc1ccc(N(C(C)C(=O)N2CCCC2)S(C)(=O)=O)cc1 (stereo not given) was read as Shiga toxin inh 2, Pf growth 96h -102%, HCV inhibitor -8%, HCMV inh 3, CHX counter -3 and Pf growth 48h 6%.
CCC1CN(C(=O)N2CCC(C(=O)NCc3cccc(F)c3)CC2)c2cc(C)ccc2O1 (stereo not given) was read as HCMV inh 49.
Screening c1ccc(-c2csc3ncnc(N4CCN(Cc5ccc6c(c5)OCO6)CC4)c23)cc1 returned Shiga toxin inh -2, Pf growth 96h inconclusive, HCV inhibitor inconclusive, HCMV inh inconclusive, CHX counter -4 and Pf growth 48h 13µM*.
COC(=O)c1ccc(N2CCN(c3ccccc3)CC2)nc1 was read as Shiga toxin inh 45*, Pf growth 96h 159%, HCV inhibitor -14%, HCMV inh -14, CHX counter 25* and Pf growth 48h 134%.
COc1cc(OC)cc(C(=O)/C=C2\Sc3ccccc3N2C)c1 was read as Shiga toxin inh 42*, Pf growth 96h 87%, HCV inhibitor 6%, HCMV inh -40, CHX counter 41* and Pf growth 48h 148%.
C/C(=N\NC(=O)c1cccs1)c1c(O)cc(C)oc1=O was read as Shiga toxin inh 84*, Pf growth 96h inconclusive, HCV inhibitor 17%, HCMV inh 45, CHX counter 51* and Pf growth 48h 25%.
O=S(=O)(c1ccc(OCC(O)CNC23CC4CC(CC(C4)C2)C3)c(Cl)c1)N1CCOCC1 (stereo not given) was read as Shiga toxin inh -2, Pf growth 96h inconclusive, HCV inhibitor inconclusive, HCMV inh -12, CHX counter 1 and Pf growth 48h 10µM*.
For Cc1c(CNC2CCCCC2)c(C(=O)O)c(C)n1Cc1ccccc1F the results were HCMV inh 0.
For CC(C)NS(=O)(=O)c1ccc(NC(=O)C(C)Oc2ccc(C(=O)c3ccccc3)cc2)cc1 (stereo not given) the results were Shiga toxin inh -22, Pf growth 96h 2.3µM*, HCV inhibitor inconclusive, HCMV inh 12, CHX counter -4 and Pf growth 48h inconclusive.
CCOc1ccc(N(CC)C(=O)CSc2n[nH]c(-c3ccccc3)n2)cc1 was read as HCMV inh -6.
COc1cccc(NC(=O)CN(C)C(=O)C2=COCCO2)c1 was read as Pf growth 96h 21%, HCV inhibitor 22%, HCMV inh -13 and Pf growth 48h inconclusive.
For C=CCN(c1ccccc1OC)S(=O)(=O)c1ccc(Cl)c(C(=O)Nc2ccc(N3CCOCC3)cc2)c1 the results were Shiga toxin inh 12, Pf growth 96h 4.1µM*, HCV inhibitor inconclusive, HCMV inh -17, CHX counter 11 and Pf growth 48h 5.9µM*.
`O=C(N/N=C/c1ccccn1)c1[nH]c2ccc([N+](=O)[O-])cc2c1-c1ccccc1` gave Shiga toxin inh -14, Pf growth 96h -6%, HCV inhibitor inconclusive, HCMV inh -13, CHX counter -5 and Pf growth 48h inconclusive.
CCCn1cc(S(=O)(=O)c2ccc(CC)cc2)c(=O)c2cc(F)c(N3CCN(C)CC3)cc21 was read as HCMV inh 19.
Cc1ccc(N2C(=O)NC(=O)/C(=C/c3cnc(-c4ccccc4)nc3)C2=O)cc1C was read as Shiga toxin inh 15, Pf growth 96h 50%, HCV inhibitor 5%, HCMV inh 57, CHX counter -3 and Pf growth 48h 1%.
For Cc1ccc(SC(C)C(=O)N2CCC(C(N)=O)CC2)cc1 (stereo not given) the results were Shiga toxin inh -8, Pf growth 96h inconclusive, HCV inhibitor 13%, HCMV inh 21, CHX counter 0 and Pf growth 48h 15%.
CCCCn1c(-c2cccnc2)nc2cc3[nH]c(=O)c(C(C)C)nc3cc21 was read as Shiga toxin inh -4, Pf growth 96h 10µM*, HCV inhibitor -19%, HCMV inh 38, CHX counter -3 and Pf growth 48h inconclusive.
Screening O=C(NCc1cccc(F)c1)c1ccc(NC(=O)c2nsc3ccccc23)cc1 returned HCMV inh 80.
C=C(C)C(=O)Nc1cccnc1Oc1ccc(F)cc1F was read as Shiga toxin inh -5, Pf growth 96h 5%, HCV inhibitor 13%, HCMV inh 49, CHX counter 1 and Pf growth 48h 4%.
COC(=O)c1ccc(-n2ccnc2)cc1 was read as Shiga toxin inh -12, Pf growth 96h 7%, HCV inhibitor 15%, HCMV inh -28, CHX counter 11 and Pf growth 48h 45%.
Screening COc1cccc(-c2c(-c3cc(OC)cc(OC)c3)n(C)c3ccc(-c4cccc5[nH]ccc45)cc23)c1 returned Pf growth 96h inconclusive, HCV inhibitor inconclusive, HCMV inh 28 and Pf growth 48h 1.9µM*.
Cc1ccc(C)c(NC(=O)Cn2c(=O)n(CC3CCCO3)c(=O)c3ccccc32)c1 (stereo not given) was read as HCMV inh 8.
For CCOC(=O)CNC(=O)c1cc(OC)cc(OC)c1 the results were Shiga toxin inh 33, Pf growth 96h 0.93µM*, HCV inhibitor inconclusive, HCMV inh 12, CHX counter 7 and Pf growth 48h 29%.
Cn1c(=O)c2[nH]c(Nc3ccccc3)nc2n(C)c1=O was read as Shiga toxin inh 1, Pf growth 96h inconclusive, HCV inhibitor 10%, HCMV inh 34, CHX counter -1 and Pf growth 48h -5%.
For N#Cc1cc(Oc2ccccc2)c(-n2nnc3ccccc32)cc1C#N the results were Shiga toxin inh 2, Pf growth 96h 3%, HCV inhibitor 10%, HCMV inh 20, CHX counter -2 and Pf growth 48h -1%.
Screening CCC1SC(CC)C(=O)N(CC(=O)NCc2ccc(F)cc2)C1=O (stereo not given) returned Shiga toxin inh -11, Pf growth 96h 8%, HCV inhibitor 22%, HCMV inh -33, CHX counter -4 and Pf growth 48h 8%.
`CC(=O)C1=C(O)C(=O)N(CCC(=O)O)C1c1ccccc1[N+](=O)[O-]` (stereo not given) gave Shiga toxin inh -8, Pf growth 96h 23%, HCV inhibitor 18%, HCMV inh -5, CHX counter 17 and Pf growth 48h -2%.
Screening CN(Cc1c(F)cccc1Cl)C(=O)CCc1c[nH]c2ccccc12 returned Shiga toxin inh 11, Pf growth 96h inconclusive, HCV inhibitor -51%, HCMV inh -27, CHX counter 7 and Pf growth 48h -14%.
`Cc1ccccc1NC(=O)Cc1ccccc1` gave Shiga toxin inh -1, Pf growth 96h inconclusive, HCV inhibitor 31%, HCMV inh -18, CHX counter -2 and Pf growth 48h 1%.
`O=C(COC(=O)/C=C/c1cccc([N+](=O)[O-])c1)Nc1cccnc1Cl` gave HCV inhibitor 1% and HCMV inh -18.
